# Source: PubChem BioAssay
# tim23-1 inh – growth inhibitors of tim23-1 mutant yeast. inhibition, % at 20 µM. S. cerevisiae tim23-1 growth, BacTiter-Glo luminescence, 24 h. actives 1.3% (n = 330,000). AID 463212;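 active = growth inhibition of the mutant yeast at or above 50%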;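 note: temperature-sensitive mutant grown at 25 °C; plate controls were DMSO-treated mutant yeast for no effect and medium wells lacking yeast for full effect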
# tim10-1 inh – inhibits growth of tim10-1 mutant yeast | S. cerevisiae tim10-1 ts strain growth, BacTiter-Glo, 24 h | inhibition, % at 20 µM | actives 2.2% (n = 330,000) | AID 463190;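 active = inhibition of at least 40%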;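 note: mutant grown at 25 °C; 0% = DMSO wells with yeast and 100% = wells holding no yeast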
# PfHsp90 yeast 2 – reduces growth (ATP signal) of yeast expressing P. falciparum Hsp90 | S. cerevisiae expressing PfHsp90, BacTiter-Glo ATP, 48 h; yeast lacking PDR1 and PDR3 efflux regulators | inhibition, % at 9.4 µM | actives 0.32% (n = 310,000);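 active = every replicate shows inhibition above about 80%, whatever the replicate mean, limit read from the data; inconclusive = mean inhibition reaches the set limit but some replicate falls short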;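 note: 0% = DMSO neutral controls and 100% = 20 µM radicicol positive controls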
# TIM10 inh – growth inhibitors of TIM10 yeast strain | inhibition, % at 10 µM | S. cerevisiae TIM10 strain growth, BacTiter-Glo luminescence, 24 h | actives 1.4% (n = 330,000);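 active = inhibition of 40% or more at the single tested concentration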;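 note: wild-type TIM10 isogenic control strain grown at permissive 25 °C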
# NALP1 yeast inh – inhibitors of NALP1 inflammasome in yeast; S. cerevisiae NALP1/ASC/caspase-1 growth, X-gal OD620, 72 h; inhibition, % at 10 µM; actives 0.61% (n = 280,000); AID 2071; in the data active = inhibition mostly above about 24%, no sharp cut-off; inactive = mostly below about 32%
# SKKanGAS inh – inhibitors of SKKanGAS S. pyogenes growth in kanamycin (SK-promoter or general growth effect) | actives 1.3% (n = 300,000) | BacTiter-Glo, 6 h | inhibition, % at 7.5 µM | AID 1662;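 active = mean replicate score, as percent of positive control median, at least 50; inconclusive = mean below 50 but one replicate at or above 50; inactive = mean and every replicate below 50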;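 note: strain carries kanamycin resistance gene driven by streptokinase promoter and grows in 40 µg/ml kanamycin; loss of luminescence reflects streptokinase promoter inhibition or plain growth inhibition; 0% = median of DMSO wells and 100% = positive control at its reference dose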
# Starred values were filed as active, the others as inactive; ? = inconclusive; · = no result given. Compounds with a hit are over-represented: about 4.8% of the library has one in this group of screens.
SMILES,tim23-1 inh,tim10-1 inh,PfHsp90 yeast 2,TIM10 inh,NALP1 yeast inh,SKKanGAS inh
COC(=O)/C=C1\SC(=Nc2ccc(Cl)c(Cl)c2)NC1=O,14,-4,-18,11,-10,73*
O=C(Nc1cc(Cl)cc(Cl)c1)c1ccc(Cn2c(=O)[nH]c3ccsc3c2=O)cc1,2,5,-9,-3,14,26
N#Cc1c(-c2ccccc2)nc(SCC(=O)N2c3ccccc3Sc3ccccc32)[nH]c1=O,18,2,-13,15,29,73*
CC(C)=CCc1c2c(c(O)c3c(=O)c4c(oc13)-c1cc(O)c(O)cc1OC4C=C(C)C)C=CC(C)(C)O2 (stereo not drawn),11,25,·,-14,·,93*
CN(c1ccccc1)S(=O)(=O)c1ccc(C(=O)Nc2nnc(-c3ccc(F)cc3)o2)cc1,6,30,·,30,-7,103*
CN1C(=O)/C(=C/c2cccc(Cl)c2)Sc2ccc(C(=O)N3CCOCC3)cc21,11,8,-21,10,13,?
N#Cc1c(N)c(C(=O)c2ccccc2)n2c1CCC2,3,3,11,-12,37,1
CCOc1ccc(NC2=CC(=O)CC(c3ccco3)C2)cc1 (stereo not drawn),8,18,·,17,4,-6
CC1=C(C)CC(C(=O)NNC(=O)c2ccccc2)C(C(=O)O)C1 (stereo not drawn),21,16,27,1,4,-2
CCOc1ccc(/C=C2/Sc3ccc(C(=O)N4CCOCC4)cc3N(C)C2=O)cc1OC,9,17,-6,-2,19,68*
Cc1sc(NC(=O)CS(=O)(=O)c2ccccc2)c(C(N)=O)c1C,4,5,-7,0,·,-6
CCn1c(=O)c(C(=O)NNC(=O)c2ccccc2)c(O)c2ccccc21,7,-19,-3,-16,-38,53*
Cc1ccc2c(c1)-c1c(cnn1CC(=O)O)CO2,-5,-23,·,-6,-9,-14
Cn1cc(/C=N/NC(=O)COc2ccccc2[N+](=O)[O-])c2ccccc21,14,29,-3,25,27,-14
C/C(=N\NC(=O)c1cc(Br)ccc1O)c1ccccn1,-2,12,7,11,-4,97*
Cc1cc(=O)n(CC(=O)NCCN2CCOCC2)c2c1c(C)nn2-c1ccccc1,24,31,-24,6,-3,2
C/C(=N\NC(=O)C(c1ccccc1)c1ccccc1)c1ccccn1,4,22,2,13,11,70*
Cc1ccc(-c2ccc([C@H]3[C@@H]4C=CCC[C@@]4(C)C(=O)N3Cc3ccccc3)c(F)c2)cc1,1,18,-2,6,14,43
COCc1cc(C)n(CC(=O)Nc2c(C)cccc2C)c(=O)c1C#N,5,11,-18,8,2,-2
O=C(CN1CCN(c2ccccc2)CC1)Nc1c(C(=O)C2CC2)oc2ccccc12,9,5,-16,4,-5,21
O=C1CSC(=S)N1c1cccc(O)c1,35,11,20,2,96*,-2
O=C1Nc2ccccc2S/C1=C/Nc1cccc(Cl)c1,12,20,·,20,18,76*
COc1cccc2c1C(=O)c1c(O)c3c(c(O)c1C2=O)CC(O)(C(=O)CO)CC3OC1CC(N(C)C)C(O)C(C)O1 (stereo not drawn),·,·,106*,·,·,·
COc1cc(C(=O)N/N=C/c2ccc3c(c2)c2ccccc2n3C)ccc1O,-7,-12,-1,-9,2,51*
COc1ccc(CCNC(=O)CSc2nc3sc(C(=O)O)c(C)c3c(=O)[nH]2)cc1OC,-14,-16,-6,-4,8,5
SMILES,tim23-1 inh,tim10-1 inh,PfHsp90 yeast 2,TIM10 inh,NALP1 yeast inh,SKKanGAS inh
CCOc1nc(NC2CCCCC2)nc(NC(C)(C)C)n1,30,36,39,33,3,21
CCC(c1nnnn1Cc1ccccc1)N1CCN(C(=O)c2ccco2)CC1 (stereo not drawn),11,9,-12,-6,34*,-9
CSc1ccc(/C=C/C(=O)N2CCCN(C)CC2)cc1,12,-4,8,6,4,0
Cc1ccnc(NS(=O)(=O)c2ccc(NC(=O)c3cc(-c4ccc(Br)cc4)nc4ccccc34)cc2)n1,-6,4,-6,11,22,62*
N=C1SC(c2ccccc2)C(=O)N1c1ncc(Cc2ccccc2Cl)s1 (stereo not drawn),28,33,-56,33,21,116*
O=C(/C=C/c1ccccc1)NC(=S)NNC(=O)Cc1cccs1,-4,23,3,5,-1,79*
